# Data: PubChem BioAssay AID1159580 (chemical genetic matrix, 2015)
# The campaign covered roughly 5,500 compounds. About 2,000 (36%) were called active. Inconclusive results (about 18%) are left out. The list shows a part of the results. A number with no mark means an inactive call. Rule as the data show it: active = normalized growth mostly below about 0.91 (no sharp cut-off); inconclusive = no clear call, values can overlap the other calls; inactive = mostly above about 0.92.
# Test: chemical genetic growth profiling, strain panel (AID 1159580);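 also: tested at 20 µM; growth read once vehicle control cultures reached saturation at 30 °C; 1 = growth at the plate median or of vehicle wells; lower values mean less growth of the strain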
# Settings: growth OD
smiles,measurement,setting,value
CC(=O)Oc1ccc2c(c1)CCC1C2CC[C@]2(C)C(=O)CCC12 (stereo not given in full),normalized growth,"S. cerevisiae deletion strains, locus YJR043C, strain POL32, active compounds read low",0.982
same,normalized growth,"S. cerevisiae deletion strains, locus YJR066W, strain TOR1, active compounds read low",0.895
same,normalized growth,"S. cerevisiae deletion strains, locus YKL009W, strain mrt4, active compounds read low",0.972
same,normalized growth,"S. cerevisiae deletion strains, locus YKL068W, active compounds read low",1.02
same,normalized growth,"S. cerevisiae deletion strains, locus YKL085W, strain MDH1 (second series), active compounds read low",1
same,normalized growth,"S. cerevisiae deletion strains, locus YKL085W, strain MDH1, active compounds read low",1
same,normalized growth,"S. cerevisiae deletion strains, locus YKL160W, strain elf1, active compounds read low",0.986
same,normalized growth,"S. cerevisiae deletion strains, locus YKL190W, strain CNB1, active compounds read low",1
same,normalized growth,"S. cerevisiae deletion strains, locus YKR001C, strain vps1, active compounds read low",1.01
same,normalized growth,"S. cerevisiae deletion strains, locus YKR026C, strain gcn3, active compounds read low",0.984
same,normalized growth,"S. cerevisiae deletion strains, locus YKR091W, strain srl3, active compounds read low",0.985
same,normalized growth,"S. cerevisiae deletion strains, locus YLL001W, strain dnm1, active compounds read low",0.964
same,normalized growth,"S. cerevisiae deletion strains, locus YLL026W, active compounds read low",0.988
same,normalized growth,"S. cerevisiae deletion strains, locus YLL041C, strain sdh2, active compounds read low",0.983
same,normalized growth,"S. cerevisiae deletion strains, locus YLR027C, strain aat2, active compounds read low",0.983
same,normalized growth,"S. cerevisiae deletion strains, locus YLR039C, strain RIC1, active compounds read low",0.725
same,normalized growth,"S. cerevisiae deletion strains, locus YLR058C, strain SHM2, active compounds read low",0.987
same,normalized growth,"S. cerevisiae deletion strains, locus YLR102C, strain apc9, active compounds read low",1.02
same,normalized growth,"S. cerevisiae deletion strains, locus YLR113W, strain HOG1, active compounds read low",0.991
same,normalized growth,"S. cerevisiae deletion strains, locus YLR221C, strain rsa3, active compounds read low",0.991
same,normalized growth,"S. cerevisiae deletion strains, locus YLR258W, strain gsy2, active compounds read low",0.985
same,normalized growth,"S. cerevisiae deletion strains, locus YLR262C, strain YPT6 (second series), active compounds read low",0.689 (active)
same,normalized growth,"S. cerevisiae deletion strains, locus YLR262C, strain YPT6, active compounds read low",0.623
same,normalized growth,"S. cerevisiae deletion strains, locus YLR268W, strain sec22, active compounds read low",1.01
same,normalized growth,"S. cerevisiae deletion strains, locus YLR320W, strain mms22, active compounds read low",0.983
same,normalized growth,"S. cerevisiae deletion strains, locus YLR330W, strain CHS5, active compounds read low",1
same,normalized growth,"S. cerevisiae deletion strains, locus YLR342W, strain FKS1 (second series), active compounds read low",0.959
same,normalized growth,"S. cerevisiae deletion strains, locus YLR342W, strain FKS1, active compounds read low",0.965
same,normalized growth,"S. cerevisiae deletion strains, locus YLR357W, strain rsc2, active compounds read low",0.981
same,normalized growth,"S. cerevisiae deletion strains, locus YLR370C, strain arc18, active compounds read low",0.975
same,normalized growth,"S. cerevisiae deletion strains, locus YLR371W, strain rom2, active compounds read low",1.02
same,normalized growth,"S. cerevisiae deletion strains, locus YLR384C, strain iki3, active compounds read low",0.961
same,normalized growth,"S. cerevisiae deletion strains, locus YLR418C, strain cdc73, active compounds read low",0.966
same,normalized growth,"S. cerevisiae deletion strains, locus YML016C, strain PPZ1, active compounds read low",1
same,normalized growth,"S. cerevisiae deletion strains, locus YML032C, strain rad52, active compounds read low",0.997
same,normalized growth,"S. cerevisiae deletion strains, locus YML120C, strain ndi1, active compounds read low",0.986
same,normalized growth,"S. cerevisiae deletion strains, locus YML124C, strain tub3, active compounds read low",1.02
same,normalized growth,"S. cerevisiae deletion strains, locus YMR058W, strain fet3, active compounds read low",0.96
same,normalized growth,"S. cerevisiae deletion strains, locus YMR078C, strain ctf18, active compounds read low",0.999
same,normalized growth,"S. cerevisiae deletion strains, locus YMR125W, strain sto1, active compounds read low",0.992
same,normalized growth,"S. cerevisiae deletion strains, locus YMR129W, active compounds read low",0.987
same,normalized growth,"S. cerevisiae deletion strains, locus YMR205C, strain PFK2, active compounds read low",0.947
same,normalized growth,"S. cerevisiae deletion strains, locus YMR223W, strain ubp8, active compounds read low",0.996
same,normalized growth,"S. cerevisiae deletion strains, locus YMR231W, strain pep5, active compounds read low",0.964
same,normalized growth,"S. cerevisiae deletion strains, locus YMR307W, strain GAS1, active compounds read low",1.07
same,normalized growth,"S. cerevisiae deletion strains, locus YNL067W, strain RPL9B, active compounds read low",0.956
same,normalized growth,"S. cerevisiae deletion strains, locus YNL071W, strain lat1, active compounds read low",0.994
same,normalized growth,"S. cerevisiae deletion strains, locus YNL128W, strain TEP1, active compounds read low",1.02
same,normalized growth,"S. cerevisiae deletion strains, locus YNL183C, strain NPR1, active compounds read low",0.894
same,normalized growth,"S. cerevisiae deletion strains, locus YNL209W, strain ssb2, active compounds read low",0.982
same,normalized growth,"S. cerevisiae deletion strains, locus YNL233W, strain BNI4, active compounds read low",0.949
same,normalized growth,"S. cerevisiae deletion strains, locus YNL248C, strain rpa49, active compounds read low",1
same,normalized growth,"S. cerevisiae deletion strains, locus YNL250W, strain rad50, active compounds read low",1.01
same,normalized growth,"S. cerevisiae deletion strains, locus YNL271C, strain bni1, active compounds read low",1.02
same,normalized growth,"S. cerevisiae deletion strains, locus YNL298W, strain CLA4, active compounds read low",0.962
same,normalized growth,"S. cerevisiae deletion strains, locus YNL307C, strain MCK1, active compounds read low",1.01
same,normalized growth,"S. cerevisiae deletion strains, locus YNL322C, strain KRE1 (second series), active compounds read low",0.967
same,normalized growth,"S. cerevisiae deletion strains, locus YNL322C, strain KRE1, active compounds read low",1
same,normalized growth,"S. cerevisiae deletion strains, locus YNR049C, strain mso1, active compounds read low",0.992
same,normalized growth,"S. cerevisiae deletion strains, locus YNR052C, strain pop2, active compounds read low",0.996
same,normalized growth,"S. cerevisiae deletion strains, locus YOL006C, strain TOP1, active compounds read low",0.719
same,normalized growth,"S. cerevisiae deletion strains, locus YOL012C, strain htz1",1.64
same,normalized growth,"S. cerevisiae deletion strains, locus YOL147C, strain pex11, active compounds read low",1.01
same,normalized growth,"S. cerevisiae deletion strains, locus YOR001W, strain rrp6, active compounds read low",0.972
same,normalized growth,"S. cerevisiae deletion strains, locus YOR061W, strain CKA2, active compounds read low",1
same,normalized growth,"S. cerevisiae deletion strains, locus YOR069W, strain VPS5, active compounds read low",1.01
same,normalized growth,"S. cerevisiae deletion strains, locus YOR070C, strain gyp1, active compounds read low",0.988
same,normalized growth,"S. cerevisiae deletion strains, locus YOR080W, strain dia2, active compounds read low",0.983
same,normalized growth,"S. cerevisiae deletion strains, locus YOR083W, strain WHI5, active compounds read low",0.976
same,normalized growth,"S. cerevisiae deletion strains, locus YOR106W, strain vam3, active compounds read low",0.968
same,normalized growth,"S. cerevisiae deletion strains, locus YOR136W, strain idh2, active compounds read low",1.01
same,normalized growth,"S. cerevisiae deletion strains, locus YOR144C, strain elg1, active compounds read low",1.01
same,normalized growth,"S. cerevisiae deletion strains, locus YOR184W, strain ser1, active compounds read low",0.86 (active)
same,normalized growth,"S. cerevisiae deletion strains, locus YOR231W, strain MKK1, active compounds read low",0.928
same,normalized growth,"S. cerevisiae deletion strains, locus YOR265W, strain rbl2, active compounds read low",0.989
same,normalized growth,"S. cerevisiae deletion strains, locus YOR270C, strain vph1, active compounds read low",0.975
same,normalized growth,"S. cerevisiae deletion strains, locus YOR290C, strain snf2, active compounds read low",0.998
same,normalized growth,"S. cerevisiae deletion strains, locus YOR316C, strain cot1, active compounds read low",1.03
same,normalized growth,"S. cerevisiae deletion strains, locus YPL051W, strain arl3, active compounds read low",0.979
same,normalized growth,"S. cerevisiae deletion strains, locus YPL078C, strain atp4, active compounds read low",0.959
same,normalized growth,"S. cerevisiae deletion strains, locus YPL106C, strain sse1, active compounds read low",1.02
same,normalized growth,"S. cerevisiae deletion strains, locus YPL240C, strain hsp82, active compounds read low",0.969
same,normalized growth,"S. cerevisiae deletion strains, locus YPL241C, strain CIN2, active compounds read low",1.01
same,normalized growth,"S. cerevisiae deletion strains, locus YPL256C, strain CLN2, active compounds read low",0.945
same,normalized growth,"S. cerevisiae deletion strains, locus YPR119W, strain clb2, active compounds read low",1.01
same,normalized growth,"S. cerevisiae deletion strains, locus YPR141C, strain kar3, active compounds read low",1.02
same,normalized growth,"S. cerevisiae deletion strains, locus YPR163C, strain tif3, active compounds read low",1.03
same,normalized growth,"S. cerevisiae deletion strains, locus YPR167C, strain met16, active compounds read low",1.02
same,normalized growth,"S. cerevisiae deletion strains, strain wtn01, active compounds read low",0.997
same,normalized growth,"S. cerevisiae strains, strain wild type, active compounds read low",0.993
